Experiment [1] addresses 3',5'-cyclic-AMP phosphodiesterase 4B (Homo sapiens) (UniProt Q07343). Briefly: qHTS Assay for Inhibitors of PDE-IV (AID 607; active = well fitted activation curve with a large enough effect in the main read-out, with a control signal flat, not every such curve was filed as active; note: potency is the fitted concentration of half-maximal effect). The method in brief: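 Cell-based read-out of cAMP via a modified cyclic nucleotide-gated channel and membrane potential dye (535/590 nm) in HEK293 cells expressing PDE4 endogenously. Compounds tested up to 22.9 uM final; 100 uM RO 20-1724 reference.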

Experiment [2] addresses Ubiquitin carboxyl-terminal hydrolase 1 (Homo sapiens) (UniProt O94782). Briefly: Inhibitors of USP1/UAF1: Pilot qHTS (AID 504865). Note: nearly all actives have a fitted effect of over 35% in size. Note: potency is the fitted concentration of half-maximal effect. The method in brief:
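In 50mM HEPES pH 7.8 containing 0.5mM EDTA, 1mM TCEP, 0.1 mg/ml BSA and 0.01% Tween-20, 1nM USP1/UAF1 is exposed to compound for 15 min, then Ub-Rho (150nM final) is added and fluorescence is read over time.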
(Quantitative high-throughput screening tests each substance at several concentrations.)

A short description of experiment [3]: AP1 Signaling Pathway (AID 357; active = well fitted curve in either direction with a large enough effect, not every such curve was filed as active;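 note: ME-180 reporter cells stimulated with EGF at its EC50 level; % is set by controls: 0 for no effect and ±100 for the full control effect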). The method in brief: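 Modulation of EGF-driven AP-1 transcription was assessed with a beta-lactamase reporter in ME-180 cells. Compound and EC50 EGF were co-incubated 5 hours at 37 °C before 2.5-hour CCF4 loading at room temperature and dual-emission reading.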
Experiment [4] can be described thus: NFAT Signaling Pathway (AID 444; active = well fitted curve in either direction with a large enough effect, not every such curve was filed as active;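 note: carbachol stimulus at about its EC50 of 1 µM final; % is set by controls: 0 for no effect and ±100 for the full control effect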). To be noted: Jurkat NFAT-bla M1, carbachol, beta-lactamase ratio, 5 h. The method in brief:
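Jurkat cells carrying an NFAT-driven β-lactamase reporter and co-transfected muscarinic M1 receptor were treated with compound plus carbachol (1 uM final, an EC50 level) for 5 h at 37 °C. CCF4 loading followed for 1 h at RT; 460/530 nm ratio gave %activity.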

Experiment [5] can be described thus: Stat Signaling Pathway (AID 446; active = well fitted curve in either direction with a large enough effect, not every such curve was filed as active;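 note: ME-180 cervical cancer cells given 40 pM IL-6 alongside compound; SIE-controlled beta-lactamase reporter measured as 460/530 nm FRET emission ratio; % is set by controls: 0 for no effect and ±100 for the full control effect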). The method in brief: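 Reporter line: ME-180 cervical carcinoma, SIE-beta-lactamase. Treatment: compound with 40 pM IL-6, 5 hrs, 37 C, in low-serum OPTI-MEM with 10 mM HEPES pH 7.3. Detection: 460/530 nm fluorescence.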
Experiment [6] has as its target Glucocorticoid receptor (Homo sapiens) (UniProt P04150). Briefly: GR-EFC Redistribution (AID 451; calls by dose curve; note: potency is the fitted concentration of half-maximal effect). To be noted: CHO-K1 GR-EFC translocation, beta-gal luminescence, 2 h. Summed up:
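CHO-K1 cells stably expressing nuclear-localized β-gal enzyme acceptor and GR fused C-terminally to the enzyme donor fragment; ligand-driven nuclear translocation restores β-gal by complementation. Compounds titrated up to 46 uM final, 2 h at 37 °C; luminescence read.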

Experiment [7] concerns the target Mitogen-activated protein kinase 10 (Mus musculus) (UniProt Q61831). Briefly: JNK3 AlphaScreen Assay (AID 530; active = well fitted curve in either direction with a large enough effect, not every such curve was filed as active;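 note: kinase came from lysate of stimulated human HepG2 cells; signal reports phosphorylation of biotinylated GST-cJun 1-79 at Ser73 with 10 µM ATP; % is set by controls: 0 for no effect and ±100 for the full control effect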). Summed up:
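JNK3 came from HepG2 lysates pre-activated with IL-1beta and TNF-alpha and phosphorylated biotinylated GST-cJun (1-79) at 10 uM ATP, pH 7.6, room temperature. Compounds were titrated. AlphaScreen signal used anti-phospho-cJun (Ser73) antibody.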
On the technique in general: Alpha assays give light when donor and acceptor beads are brought close together.

The target of experiment [8] is Guanine nucleotide-binding protein G(i) subunit alpha-1 (Homo sapiens) (UniProt P63096). Briefly: qHTS Assay for Inhibitors of RGS12 GoLoco Motif Activity (Green Fluorophore) (AID 879).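 Note: 0% = labeled peptide with Gαi1 and full inhibition = labeled peptide alone without protein; negative values mean loss of peptide binding seen as reduced polarization.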 The method in brief:
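Fluorescence polarization assay: 50 nM Gαi1 with 10 nM FITC-labeled RGS12 GoLoco peptide in 10 mM Tris pH 7.5, 150 mM NaCl, 0.1 mM GDP, 0.05% NP40, 10 min at room temperature with compound.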

For experiment [9], the target named is Cytochrome P450 3A4 (Homo sapiens) (UniProt P08684). Briefly: qHTS Assay for Activators of Cytochrome P450 3A4 (AID 885). Note: nearly all actives have a fitted effect of over 65% in size. Summed up:
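Signal was normalized against complete inhibition by 57 uM ketoconazole. The reaction used 20nM CYP3A4 with 25uM Luciferin-PPXE, 10-min compound preincubation and a 60-min NADPH-supported step at RT.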

Experiment [10] addresses Pyruvate kinase (Leishmania mexicana) (UniProt Q27686). Briefly: qHTS Validation Assay for Inhibitors of Leishmania Mexicana Pyruvate Kinase (AID 945).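 Note: 0% = DMSO only neutral control wells.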 Summed up:
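qHTS eight-point titrations against 0.2 nM LmPYK (E451W) in imidazole buffer pH 7.2 with 0.5 mM PEP, 0.1 mM ADP; 1 h, room temperature. Readout: PKLight luminescence, normalized to neutral DMSO wells.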

Experiment [11] has as its target Alpha-galactosidase (Coffea arabica) (UniProt Q42656). Briefly: Counterscreen for Glucocerebrosidase Inhibitors: qHTS Assay for Coffee Bean alpha-Galactosidase at pH 4.5 (AID 957).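 Note: plate controls were enzyme alone for no effect and no enzyme for full effect.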 The method in brief:
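AC50 values derive from Hill-equation modeling of concentration-response data, normalized to no-enzyme and full-activity controls. The pH 4.5 citrate assay used 2 nM coffee bean enzyme and 80 uM fluorogenic substrate for 20 min.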

Experiment [12] concerns the target Alpha-galactosidase A (Homo sapiens) (UniProt P06280). Briefly: Counterscreen for Glucocerebrosidase Inhibitors: qHTS Assay for Human alpha-Galactosidase at pH 4.5 (AID 992). Note: 0% is about no effect. The method in brief:
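Quantitative HTS: compounds tested from 0.7 nM up to 77 uM against 2 nM enzyme with 80 uM 4-MU alpha-D-galactopyranoside. The 20 min room-temperature reaction is stopped with 1M NaOH/1M glycine, pH 10.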

For experiment [13], the target named is alpha-glucosidase (Oryza sativa, rice) (UniProt Q653V4). Briefly: Counterscreen for Glucocerebrosidase Inhibitors: qHTS Assay for Rice alpha-Glucosidase at pH 5.0 (AID 997).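 Note: 0% = full activity with enzyme and -100% = basal without enzyme.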 The method in brief:
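Rice alpha-glucosidase (4 nM final) with 400 uM 4-methylumbelliferyl-alpha-D-glucopyranoside in citrate buffer pH 5.0, 20 min at room temperature, stopped at pH 10; fluorescence 365/440 nm, compounds 0.7 nM–77 uM, AC50 from Hill fits.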
For orientation: A counterscreen serves to expose hits that act by an unwanted route or on another target.

For experiment [14], the target named is Alpha-galactosidase (Coffea arabica) (UniProt Q42656). Briefly: Counterscreen for Glucocerebrosidase Inhibitors: qHTS Assay for Coffee Bean alpha-Galactosidase at pH 5.9 (AID 998).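 Note: plate controls were uninhibited enzyme for no effect and no-enzyme basal signal for full effect.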 Summed up: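 Green coffee bean enzyme (2 nM final) was incubated with compounds (0.7 nM–77 uM) and 4-methylumbelliferyl alpha-D-galactopyranoside (80 uM) in citrate buffer pH 5.9, 20 min at room temperature. High-pH stop; fluorescence 365/440 nm; AC50 from Hill fits.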

In experiment [15] the target is Luciferin 4-monooxygenase (Photinus pyralis) (UniProt P08659). Briefly: Biochemical firefly luciferase enzyme assay for NPC (AID 624030).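 Note: purified P. pyralis luciferase at 10 nM with luciferin and ATP substrate; 0% = DMSO and -100% = full luciferase inhibition by PTC124 control; nearly all actives have a fitted effect of over 70% in size.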 The method in brief:
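Counter-screen for direct inhibition of the luciferase enzyme by approved-drug library compounds, run at 10 nM enzyme in 50 mM Tris acetate (final). Luminescence was read within 5 min of enzyme-buffer addition and normalized to PTC124 versus DMSO (0%).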

Experiment [16] in a line: qHTS profiling for inhibitors of Plasmodium falciparum proliferation (AID 504749).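 Note: 0% = DMSO vehicle and full inhibition = artemisinin control; nearly all actives have a fitted effect of over 60% in size.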 As to conditions: P. falciparum in erythrocytes, SYBR Green DNA, 72 h, at 28.7 µM (top of the series). The method in brief:
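P. falciparum-infected erythrocytes (0.3% parasitemia, 2.5% hematocrit final) were exposed to compounds for 72 h at 37 C in 5% CO2, then lysed with SYBR Green buffer overnight at room temperature; parasite DNA fluorescence was normalized to artemisinin and DMSO controls.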

The structures appear in SMILES notation. A number with no mark means an inactive call. Records with an inconclusive call do not appear. Activity calls are given as the source filed them. Unless noted, calls come from the whole dose curve; as a rule, active = well fitted curve in the direction sought with a large enough effect; inconclusive = small, poorly fitted or top-dose-only effect, or another doubt; inactive = no such curve, though single readings can be large; an effect the other way counts as inactive or inconclusive.

Alpha-galactosidase (Coffea arabica), sequence (Q42656 whole entry, looked up): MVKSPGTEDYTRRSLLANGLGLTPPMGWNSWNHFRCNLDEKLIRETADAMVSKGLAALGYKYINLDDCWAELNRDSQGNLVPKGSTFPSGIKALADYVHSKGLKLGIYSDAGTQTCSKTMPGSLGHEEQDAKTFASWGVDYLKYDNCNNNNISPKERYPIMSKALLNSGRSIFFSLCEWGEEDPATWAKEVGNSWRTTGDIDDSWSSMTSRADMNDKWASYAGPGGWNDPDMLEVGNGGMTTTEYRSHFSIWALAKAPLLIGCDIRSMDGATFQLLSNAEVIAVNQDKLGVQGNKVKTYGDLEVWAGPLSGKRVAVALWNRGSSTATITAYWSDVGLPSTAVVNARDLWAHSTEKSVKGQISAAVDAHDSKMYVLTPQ
3',5'-cyclic-AMP phosphodiesterase 4B (Homo sapiens), sequence (Q07343 whole entry, looked up): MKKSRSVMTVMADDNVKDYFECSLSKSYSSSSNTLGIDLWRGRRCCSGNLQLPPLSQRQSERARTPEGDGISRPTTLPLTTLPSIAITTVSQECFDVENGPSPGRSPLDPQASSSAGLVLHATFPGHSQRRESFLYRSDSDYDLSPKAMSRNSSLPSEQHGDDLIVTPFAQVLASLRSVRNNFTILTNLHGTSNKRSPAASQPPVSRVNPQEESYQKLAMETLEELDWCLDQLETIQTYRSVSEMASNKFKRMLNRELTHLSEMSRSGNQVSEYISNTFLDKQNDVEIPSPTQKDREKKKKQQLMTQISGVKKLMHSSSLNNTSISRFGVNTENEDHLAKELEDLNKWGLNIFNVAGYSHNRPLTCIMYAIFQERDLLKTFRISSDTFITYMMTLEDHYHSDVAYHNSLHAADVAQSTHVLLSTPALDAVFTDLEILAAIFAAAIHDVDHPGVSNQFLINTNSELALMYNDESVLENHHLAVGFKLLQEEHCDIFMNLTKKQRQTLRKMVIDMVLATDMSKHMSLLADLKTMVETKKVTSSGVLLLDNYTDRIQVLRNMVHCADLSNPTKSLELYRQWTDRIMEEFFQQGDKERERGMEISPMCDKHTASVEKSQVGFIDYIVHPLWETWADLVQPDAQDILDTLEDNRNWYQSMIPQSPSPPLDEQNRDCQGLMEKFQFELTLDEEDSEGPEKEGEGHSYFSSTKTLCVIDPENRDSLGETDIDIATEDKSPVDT
Alpha-galactosidase A (Homo sapiens), sequence (P06280 whole entry, looked up): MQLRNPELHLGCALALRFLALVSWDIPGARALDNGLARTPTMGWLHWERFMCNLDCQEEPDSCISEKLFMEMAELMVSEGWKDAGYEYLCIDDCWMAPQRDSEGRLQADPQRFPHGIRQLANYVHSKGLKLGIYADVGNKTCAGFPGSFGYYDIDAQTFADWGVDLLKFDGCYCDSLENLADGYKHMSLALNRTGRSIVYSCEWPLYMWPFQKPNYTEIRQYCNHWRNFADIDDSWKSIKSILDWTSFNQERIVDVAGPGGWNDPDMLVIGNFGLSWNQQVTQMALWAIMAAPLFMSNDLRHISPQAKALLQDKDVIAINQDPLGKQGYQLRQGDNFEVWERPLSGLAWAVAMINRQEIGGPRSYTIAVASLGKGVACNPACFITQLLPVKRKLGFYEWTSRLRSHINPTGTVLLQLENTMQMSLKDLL
Cytochrome P450 3A4 (Homo sapiens), sequence (P08684 whole entry, looked up): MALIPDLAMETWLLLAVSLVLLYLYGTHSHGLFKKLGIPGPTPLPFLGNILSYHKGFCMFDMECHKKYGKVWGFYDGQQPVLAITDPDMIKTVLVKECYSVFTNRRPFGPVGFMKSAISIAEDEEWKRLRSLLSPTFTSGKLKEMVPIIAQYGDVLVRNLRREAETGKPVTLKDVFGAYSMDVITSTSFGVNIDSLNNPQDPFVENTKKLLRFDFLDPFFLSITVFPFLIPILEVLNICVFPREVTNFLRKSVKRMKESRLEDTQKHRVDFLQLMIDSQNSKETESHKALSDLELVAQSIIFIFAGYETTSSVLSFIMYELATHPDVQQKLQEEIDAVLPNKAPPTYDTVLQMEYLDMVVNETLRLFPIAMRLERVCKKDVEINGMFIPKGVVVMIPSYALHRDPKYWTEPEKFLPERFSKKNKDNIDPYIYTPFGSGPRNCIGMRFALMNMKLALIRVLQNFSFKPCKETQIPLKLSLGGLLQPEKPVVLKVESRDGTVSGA
Pyruvate kinase (Leishmania mexicana), sequence (Q27686 2-499 E452W): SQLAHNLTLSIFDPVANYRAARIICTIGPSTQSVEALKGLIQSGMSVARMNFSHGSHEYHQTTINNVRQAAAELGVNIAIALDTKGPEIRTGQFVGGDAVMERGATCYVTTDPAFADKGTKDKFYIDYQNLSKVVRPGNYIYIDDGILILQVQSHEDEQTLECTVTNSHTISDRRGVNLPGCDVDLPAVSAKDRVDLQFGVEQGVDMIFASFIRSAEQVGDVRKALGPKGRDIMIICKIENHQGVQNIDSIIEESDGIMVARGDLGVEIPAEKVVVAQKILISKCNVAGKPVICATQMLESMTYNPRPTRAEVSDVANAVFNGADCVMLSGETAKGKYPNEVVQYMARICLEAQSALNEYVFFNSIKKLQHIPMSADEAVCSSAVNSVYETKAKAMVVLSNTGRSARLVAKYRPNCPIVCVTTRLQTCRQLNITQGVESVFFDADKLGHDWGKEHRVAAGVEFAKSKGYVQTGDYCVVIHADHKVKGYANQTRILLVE
Guanine nucleotide-binding protein G(i) subunit alpha-1 (Homo sapiens), sequence (P63096 whole entry, looked up): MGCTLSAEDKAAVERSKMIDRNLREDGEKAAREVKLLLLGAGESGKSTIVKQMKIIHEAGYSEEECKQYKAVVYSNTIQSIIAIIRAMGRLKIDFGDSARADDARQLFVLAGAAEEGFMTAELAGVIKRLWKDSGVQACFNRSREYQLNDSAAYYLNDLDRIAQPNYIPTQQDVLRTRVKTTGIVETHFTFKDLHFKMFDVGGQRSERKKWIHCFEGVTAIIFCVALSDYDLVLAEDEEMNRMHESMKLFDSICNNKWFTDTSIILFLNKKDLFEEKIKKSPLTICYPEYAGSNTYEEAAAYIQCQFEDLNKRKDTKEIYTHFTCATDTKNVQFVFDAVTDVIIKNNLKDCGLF
Ubiquitin carboxyl-terminal hydrolase 1 (Homo sapiens), sequence (O94782 whole entry, looked up): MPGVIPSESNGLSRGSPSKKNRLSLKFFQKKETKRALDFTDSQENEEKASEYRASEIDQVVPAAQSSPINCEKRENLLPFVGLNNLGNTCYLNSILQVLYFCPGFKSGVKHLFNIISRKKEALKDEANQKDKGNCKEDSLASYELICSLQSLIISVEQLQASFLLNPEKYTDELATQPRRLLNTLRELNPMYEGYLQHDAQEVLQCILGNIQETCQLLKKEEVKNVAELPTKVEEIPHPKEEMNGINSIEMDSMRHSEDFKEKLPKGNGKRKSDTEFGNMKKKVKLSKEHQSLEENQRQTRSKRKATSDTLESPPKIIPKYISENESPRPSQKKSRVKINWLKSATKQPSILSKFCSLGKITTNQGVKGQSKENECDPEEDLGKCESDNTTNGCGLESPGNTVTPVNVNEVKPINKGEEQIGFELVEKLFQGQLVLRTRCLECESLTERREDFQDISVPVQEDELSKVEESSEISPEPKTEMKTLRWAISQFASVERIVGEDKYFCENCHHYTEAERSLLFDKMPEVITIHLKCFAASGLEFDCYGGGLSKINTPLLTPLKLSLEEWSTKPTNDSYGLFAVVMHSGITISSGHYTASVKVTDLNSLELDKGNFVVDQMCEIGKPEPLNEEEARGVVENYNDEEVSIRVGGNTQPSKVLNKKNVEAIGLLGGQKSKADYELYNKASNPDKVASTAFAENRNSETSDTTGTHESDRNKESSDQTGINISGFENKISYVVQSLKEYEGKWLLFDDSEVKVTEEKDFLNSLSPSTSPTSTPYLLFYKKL
Luciferin 4-monooxygenase (Photinus pyralis), sequence (P08659 whole entry, looked up): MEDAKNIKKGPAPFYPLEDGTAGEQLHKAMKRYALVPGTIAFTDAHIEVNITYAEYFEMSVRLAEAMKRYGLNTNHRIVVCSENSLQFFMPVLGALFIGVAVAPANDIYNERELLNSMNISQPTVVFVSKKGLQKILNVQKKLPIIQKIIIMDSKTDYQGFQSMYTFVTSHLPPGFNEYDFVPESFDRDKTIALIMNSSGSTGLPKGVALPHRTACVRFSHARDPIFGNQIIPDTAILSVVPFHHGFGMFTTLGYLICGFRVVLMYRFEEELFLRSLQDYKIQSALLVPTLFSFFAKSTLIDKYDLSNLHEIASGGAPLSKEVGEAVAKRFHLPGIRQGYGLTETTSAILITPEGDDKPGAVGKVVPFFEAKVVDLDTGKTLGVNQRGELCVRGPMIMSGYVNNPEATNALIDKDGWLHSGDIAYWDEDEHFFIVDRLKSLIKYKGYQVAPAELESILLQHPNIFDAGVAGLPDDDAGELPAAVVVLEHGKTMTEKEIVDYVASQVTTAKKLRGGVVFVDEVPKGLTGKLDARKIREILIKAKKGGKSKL
Glucocorticoid receptor (Homo sapiens), sequence (P04150 whole entry, looked up, the tested form may be a part): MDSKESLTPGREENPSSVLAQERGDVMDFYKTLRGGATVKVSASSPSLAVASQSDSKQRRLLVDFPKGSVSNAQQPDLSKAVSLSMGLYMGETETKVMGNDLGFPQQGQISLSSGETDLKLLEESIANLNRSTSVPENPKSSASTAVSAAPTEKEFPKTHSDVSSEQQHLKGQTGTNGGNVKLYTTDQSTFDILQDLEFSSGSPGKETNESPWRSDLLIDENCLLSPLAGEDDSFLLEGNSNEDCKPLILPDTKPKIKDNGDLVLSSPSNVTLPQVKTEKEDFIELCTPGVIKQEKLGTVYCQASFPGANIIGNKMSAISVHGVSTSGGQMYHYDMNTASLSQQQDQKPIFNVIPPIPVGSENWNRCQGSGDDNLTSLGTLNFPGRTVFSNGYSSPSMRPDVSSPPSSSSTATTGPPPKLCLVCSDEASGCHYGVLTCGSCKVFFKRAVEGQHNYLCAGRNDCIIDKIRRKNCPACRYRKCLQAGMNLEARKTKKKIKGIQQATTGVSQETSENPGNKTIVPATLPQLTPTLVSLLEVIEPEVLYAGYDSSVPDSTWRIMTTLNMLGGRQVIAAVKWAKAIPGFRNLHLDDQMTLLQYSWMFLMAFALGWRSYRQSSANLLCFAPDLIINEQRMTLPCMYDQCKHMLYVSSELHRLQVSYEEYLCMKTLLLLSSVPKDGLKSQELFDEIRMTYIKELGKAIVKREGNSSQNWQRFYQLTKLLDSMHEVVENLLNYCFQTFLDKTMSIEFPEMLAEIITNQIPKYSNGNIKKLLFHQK

As for `CC[C@@H](CO)NC(=O)[C@H]1C=C2c3cccc4c3c(cn4C)C[C@H]2N(C)C1`, the Potency result in experiment [1] was “inactive”. The Potency in [2] was 35.5 µM (active).

`C#CCN(C)C(C)Cc1ccccc1` (stereo not drawn): the molecule was classed as inactive in [3] and in experiment [5]. Also, in experiment [4] (at 17.2 µM (top of the series)), the activity change, negative = inhibition is -4.45%.

As for `NCC#Cc1ccccc1`, the molecule was classed as inactive in [3], in experiment [5], in [7], in [8], in experiment [11] and in experiment [12]. Further, the molecule was called inactive in experiment [13] and in experiment [14]. Also, the activity change, negative = inhibition in experiment [4] (at 38 µM (top of the series)) is 3.19%. Moreover, the Potency in experiment [6] is over 46 µM. The Potency result in experiment [1], in [9] and in [10] was “inactive” each time.

Take `Oc1ccc2c3c1O[C@H]1[C@@H](O)CC[C@@]4(O)C(C2)N(CC2CCC2)CCC314` (stereo partly drawn): the Potency result in [2] and in experiment [15] was “inactive” throughout. Besides, the figures for the activity, negative = inhibition in experiment [16] (parasite line A) and in [16] (parasite line B) were 12% and 0.575%, respectively.

For `CCCN(CCC)C(=O)Cc1c(-c2ccc(Cl)cc2)nc2c(Cl)cc(Cl)cn12`, the call in experiment [3], in [5], in experiment [8], in experiment [11], in experiment [12] and in [13] was inactive. In addition, the molecule was classed as inactive in experiment [14]. Further, the activity change, negative = inhibition in experiment [4] (at 38 µM (top of the series)) is 7.25%. In addition, in experiment [1], the Potency was 2.51 µM (active). For the same molecule, the Potency entry in [9] and in experiment [10] was “inactive” each time.

Values taken from PubChem BioAssay (NCATS).
